For assay [1], the target named is Albumin (Bos taurus) (UniProt P02769). The assay can be described thus: compounds binding labelled BSA control protein – biochemical, small-molecule microarray, Alexa647 label, 635/667 nm fluorescence, artefact control for SMM control protein annotation, profiling panel (AID 1118).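 Also: score merges 667 nm emission intensity and signal-to-noise per printed compound spot.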 To be noted: BSA-A647 binding, fluorescence 635 nm, higher = more signal.
A short description of assay [2]: probe aXIP binding to arrayed compounds – biochemical, NeuroSMM set, 635/667 nm fluorescence, primary screen (AID 1119).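 Also: probe is the protein aXip251-270 applied at 1 µg/mL to compound-printed slides; binding of probe to printed compounds measured as 667 nm fluorescence plus signal to noise.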 The following applies: small-molecule microarray, higher = more signal, called active from +8 up or from −8 down.
Assay [3] is described as follows: probe aNOTCH3 binding on compound microarray – biochemical, small-molecule microarray, 635/667 nm fluorescence, primary screen (AID 1120).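 Also: probe is a biotin-tagged antibody raised against NOTCH3 rather than NOTCH3 protein; score merges spot fluorescence near 667 nm with spot signal to noise.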 To be noted: higher = more signal.
The nature of assay [4]: probe aNOTCH2 binding on compound microarray – biochemical, small-molecule microarray, 635/667 nm fluorescence, primary screen (AID 1121).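 Also: score merges feature fluorescence read at 667 nm with its signal to noise.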 The following applies: higher = more signal.
Assay [5] has as its target Carbonic anhydrase 2 (Homo sapiens) (UniProt P00918). In words: compounds binding carbonic anhydrase 2 – biochemical, small-molecule microarray, Alexa647-labelled CAII, profiling panel (AID 1122). To be noted: CAII-A647 binding fluorescence, higher = more signal.
Assay [6] in a line: COS7 lysate on small-molecule microarray, probe aHis, 635 nm (AID 1123).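 Also: z-score combines 667nm fluorescence intensity with signal-to-noise per printed compound spot.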 The following applies: COS7 cell lysate, fluorescence, higher = more signal.
A short description of assay [7]: probe aLAP1 signal on lysate-treated microarray – cell lysate, small-molecule microarray, COS7 lysate, primary screen (AID 1124).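 Also: lysate comes from COS7 cells expressing LAP1 and is applied at 0.3 µg/mL; score merges spot fluorescence near 667 nm with signal-to-noise over triplicate slides.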 The following applies: probe aLAP1, fluorescence, higher = more signal.
The subject of assay [8] is Sam68 (KHDRBS1). In words: compounds binding KHDRBS1 protein – biochemical, small-molecule microarray, 635 nm fluorescence, primary screen (AID 1125).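 Also: score merges 667 nm channel intensity with signal to noise over triplicate slides.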 The following applies: higher = more signal.
For assay [9], the system named is Chordin-like protein 2 (CHRDL2). The assay can be described thus: compounds binding chordin-like 2 – biochemical, small-molecule microarray, 635 nm fluorescence, primary screen (AID 1126).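 Also: printed compound slides probed with Chrdl2 protein at 4 µg/mL for 1 h at 4 C; score merges 667 nm emission intensity with signal to noise over three replicate slides.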 To be noted: fluorescence 635 nm, higher = more signal.
Assay [10] has as its target Concanavalin-A (Canavalia ensiformis) (UniProt P02866). The assay can be described thus: compounds binding concanavalin A lectin – biochemical, small-molecule microarray, Alexa647 label, 635 nm, artefact control for SMM control protein annotation, primary screen (AID 1127).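 Also: z combines 667 nm emission intensity with signal-to-noise across three replicate slides.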 To be noted: ConA-A647 binding fluorescence, higher = more signal.
Assay [11] is described as follows: compounds binding Alexa647 anti-His antibody – biochemical, small-molecule microarray, 635 nm fluorescence, artefact control for SMM control protein annotation, primary screen (AID 1128).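 Also: score merges feature fluorescence with signal-to-noise for each printed compound spot.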 The following applies: higher = more signal.
The test system of assay [12] is Human papillomavirus type 1a E7 protein (residues 1-88). In words: HPV1a E7 small-molecule binders, primary screen, biochemical, small-molecule microarray, residues 1-88, 635 nm (AID 1129). To be noted: small-molecule microarray binding, fluorescence 635 nm; higher = more signal.
The target of assay [13] is Focal adhesion kinase 1 (Homo sapiens) (UniProt Q05397). The assay can be described thus: PTK2 protein binding on printed compound slides – biochemical, small-molecule microarray, 635/667 nm fluorescence, BSA, DTT, primary screen (AID 1130).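 Also: composite of spot emission at 667 nm and signal to noise over triplicate slides.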 The following applies: 635 nm fluorescence, higher = more signal.
Assay [14] has as its system Fibrinogen (Alexa647-labelled). The assay can be described thus: Alexa647-fibrinogen binding to printed small molecules – biochemical, small-molecule microarray, 635/667 nm fluorescence, artefact control for SMM control-protein annotation, profiling panel (AID 1131).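 Also: z-score merges 667 nm fluorescence with per-spot signal-to-noise over triplicate slides.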 The following applies: fibrinogen-A647 binding fluorescence, higher = more signal.
The target in assay [15] is Follistatin (Homo sapiens) (UniProt P19883). The assay can be described thus: FST protein binding to printed compounds – biochemical, small-molecule microarray, 635/667 nm fluorescence, primary screen (AID 1132). The following applies: 635 nm fluorescence, higher = more signal.
Assay [16] has as its target Fibroblast growth factor 2 (Homo sapiens) (UniProt P09038). The assay can be described thus: basic fibroblast growth factor binding to printed compounds – biochemical, small-molecule microarray, 635/667 nm fluorescence, primary screen (AID 1133). To be noted: FGF2, fluorescence 635/667, higher = more signal.
The nature of assay [17]: JC-1 mitochondrial potential readout, lung cancer cells – cell-based, A549, JC-1 fluorescence, basal, 24 h, 100 nL, profiling panel (AID 1138).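 Also: A549 lung adenocarcinoma cells under basal conditions with no added stimulus; test concentration not given here.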 To be noted: higher = more signal.
In assay [18] the test system is Lefty1. The assay can be described thus: Lefty1 protein binding to printed compounds – biochemical, small-molecule microarray, 635/667 nm fluorescence, primary screen (AID 1139). The following applies: fluorescence 635/667, higher = more signal.
For assay [19], the system named is wheat germ agglutinin (Triticum aestivum), Alexa647-labelled. In words: Alexa647-WGA lectin binding to printed small molecules – biochemical, small-molecule microarray, 635/667 nm fluorescence, artefact control for SMM control-protein annotation, profiling panel (AID 1140).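 Also: score merges 667 nm feature emission with signal to noise over triplicate slides.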 The following applies: WGA-A647 binding, 635 nm fluorescence, higher = more signal.
Assay [20] concerns the target Luciferin 4-monooxygenase (Photinus pyralis) (UniProt P08659). The assay can be described thus: inhibition of purified Photinus pyralis luciferase – biochemical, luminescence, purified enzyme, 2006 set, primary screen (AID 1141).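 Also: cell-free assay with purified firefly luciferase at 100 ng per well in PBS; test concentration not given here.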 The following applies: purified firefly luciferase, SteadyGlo luminescence, 30 min; higher = more signal, called active from +8 up or from −8 down.

Composite z-score, composite Z-score and z-score data for 6 compounds are collected here from PubChem BioAssay.

Calls of active or inactive are those of the source.

Chain of Concanavalin-A (Canavalia ensiformis) (P02866 whole entry, looked up): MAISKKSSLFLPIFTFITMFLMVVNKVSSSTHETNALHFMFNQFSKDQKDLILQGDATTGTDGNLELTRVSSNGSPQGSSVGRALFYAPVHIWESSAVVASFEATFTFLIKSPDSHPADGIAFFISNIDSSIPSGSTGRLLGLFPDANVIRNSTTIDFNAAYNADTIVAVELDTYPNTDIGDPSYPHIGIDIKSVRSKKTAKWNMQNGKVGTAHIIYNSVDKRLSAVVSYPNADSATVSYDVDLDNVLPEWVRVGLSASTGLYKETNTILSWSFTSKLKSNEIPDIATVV
Chain of Follistatin (Homo sapiens) (P19883 whole entry, looked up): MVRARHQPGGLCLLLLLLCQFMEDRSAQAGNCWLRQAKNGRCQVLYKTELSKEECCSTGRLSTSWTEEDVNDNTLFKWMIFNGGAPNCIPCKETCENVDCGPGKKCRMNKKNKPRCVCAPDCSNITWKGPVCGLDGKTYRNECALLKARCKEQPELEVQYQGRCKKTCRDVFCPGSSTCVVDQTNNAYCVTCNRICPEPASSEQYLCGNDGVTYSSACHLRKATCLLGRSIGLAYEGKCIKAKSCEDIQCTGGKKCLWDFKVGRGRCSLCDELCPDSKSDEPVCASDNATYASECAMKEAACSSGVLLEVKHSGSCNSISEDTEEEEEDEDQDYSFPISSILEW
Chain of Focal adhesion kinase 1 (Homo sapiens) (Q05397 whole entry, looked up): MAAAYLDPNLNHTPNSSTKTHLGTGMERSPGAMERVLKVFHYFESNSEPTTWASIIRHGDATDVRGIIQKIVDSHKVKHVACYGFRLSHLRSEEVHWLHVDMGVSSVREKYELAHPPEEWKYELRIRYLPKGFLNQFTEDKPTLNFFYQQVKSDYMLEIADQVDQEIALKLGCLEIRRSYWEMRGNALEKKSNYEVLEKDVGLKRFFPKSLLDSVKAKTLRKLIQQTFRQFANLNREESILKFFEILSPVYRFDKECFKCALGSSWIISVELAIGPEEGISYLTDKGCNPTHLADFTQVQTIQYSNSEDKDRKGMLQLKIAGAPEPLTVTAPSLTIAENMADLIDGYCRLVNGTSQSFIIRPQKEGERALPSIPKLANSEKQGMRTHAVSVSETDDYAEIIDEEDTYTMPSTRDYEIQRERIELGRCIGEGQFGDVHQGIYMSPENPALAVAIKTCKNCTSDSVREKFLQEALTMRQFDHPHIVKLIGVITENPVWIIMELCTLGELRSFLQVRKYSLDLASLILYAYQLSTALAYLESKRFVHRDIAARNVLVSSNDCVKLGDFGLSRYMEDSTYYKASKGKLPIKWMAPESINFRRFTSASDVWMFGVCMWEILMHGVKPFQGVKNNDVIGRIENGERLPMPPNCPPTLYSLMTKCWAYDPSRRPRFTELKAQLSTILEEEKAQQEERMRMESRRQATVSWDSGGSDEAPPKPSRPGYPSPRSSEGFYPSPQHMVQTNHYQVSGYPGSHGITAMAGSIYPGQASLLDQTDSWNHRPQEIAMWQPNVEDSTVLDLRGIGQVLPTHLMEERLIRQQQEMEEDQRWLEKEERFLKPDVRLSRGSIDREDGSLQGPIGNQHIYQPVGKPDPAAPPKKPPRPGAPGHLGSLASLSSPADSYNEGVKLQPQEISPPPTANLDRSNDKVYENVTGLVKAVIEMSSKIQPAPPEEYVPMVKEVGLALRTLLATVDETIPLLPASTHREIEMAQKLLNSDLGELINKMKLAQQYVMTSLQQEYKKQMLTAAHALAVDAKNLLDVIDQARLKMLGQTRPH
Chain of Fibroblast growth factor 2 (Homo sapiens) (P09038 whole entry, looked up): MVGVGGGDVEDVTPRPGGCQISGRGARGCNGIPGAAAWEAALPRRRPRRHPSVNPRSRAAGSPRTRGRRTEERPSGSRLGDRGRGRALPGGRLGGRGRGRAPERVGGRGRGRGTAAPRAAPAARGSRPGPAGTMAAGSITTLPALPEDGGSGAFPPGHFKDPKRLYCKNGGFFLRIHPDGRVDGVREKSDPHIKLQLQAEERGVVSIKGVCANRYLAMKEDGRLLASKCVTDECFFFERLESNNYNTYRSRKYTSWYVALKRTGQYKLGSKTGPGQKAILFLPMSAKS
Chain of Albumin (Bos taurus) (P02769 whole entry, looked up): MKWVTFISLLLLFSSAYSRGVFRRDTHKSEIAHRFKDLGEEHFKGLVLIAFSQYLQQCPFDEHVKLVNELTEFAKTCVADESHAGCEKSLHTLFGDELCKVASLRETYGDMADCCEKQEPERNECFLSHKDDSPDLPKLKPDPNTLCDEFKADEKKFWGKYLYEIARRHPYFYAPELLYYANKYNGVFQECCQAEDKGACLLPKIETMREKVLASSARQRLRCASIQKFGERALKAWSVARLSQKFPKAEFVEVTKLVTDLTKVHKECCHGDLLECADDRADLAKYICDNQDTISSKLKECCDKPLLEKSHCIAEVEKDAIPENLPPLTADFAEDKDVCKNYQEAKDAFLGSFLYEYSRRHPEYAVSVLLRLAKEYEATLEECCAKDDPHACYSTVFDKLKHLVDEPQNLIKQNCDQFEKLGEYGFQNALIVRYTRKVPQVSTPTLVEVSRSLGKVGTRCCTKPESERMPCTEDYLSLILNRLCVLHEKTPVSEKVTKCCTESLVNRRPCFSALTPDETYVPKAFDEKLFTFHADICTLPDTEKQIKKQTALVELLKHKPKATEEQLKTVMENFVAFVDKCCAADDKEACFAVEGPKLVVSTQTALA
Chain of Luciferin 4-monooxygenase (Photinus pyralis) (P08659 whole entry, looked up): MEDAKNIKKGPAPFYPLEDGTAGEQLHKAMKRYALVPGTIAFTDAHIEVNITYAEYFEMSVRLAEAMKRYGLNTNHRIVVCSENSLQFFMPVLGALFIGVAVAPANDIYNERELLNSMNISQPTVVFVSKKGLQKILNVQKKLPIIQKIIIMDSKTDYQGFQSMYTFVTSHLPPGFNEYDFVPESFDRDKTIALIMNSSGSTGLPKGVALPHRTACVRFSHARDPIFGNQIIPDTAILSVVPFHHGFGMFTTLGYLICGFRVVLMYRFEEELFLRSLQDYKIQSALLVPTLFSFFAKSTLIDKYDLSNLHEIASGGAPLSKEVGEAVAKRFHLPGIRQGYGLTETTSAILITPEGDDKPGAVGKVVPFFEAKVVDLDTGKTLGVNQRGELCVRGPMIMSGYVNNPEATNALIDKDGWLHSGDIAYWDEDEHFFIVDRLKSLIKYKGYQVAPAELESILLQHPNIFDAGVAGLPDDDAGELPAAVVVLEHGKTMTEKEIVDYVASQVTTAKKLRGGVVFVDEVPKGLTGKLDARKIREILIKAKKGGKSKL

Regarding `CCCCC(O)C1C=CC2C(=O)N(c3ccccc3)C(=O)C2N1Nc1ccc([N+](=O)[O-])cc1` (stereo not given), the composite z-score is 0.894 in [1]; 0.27 in [3]; -0.148 in [4]; 0.583 in [5]; 2.61 in assay [6]; 0.738 in assay [7]. Also, the composite z-score in [8] is 1.3; in [9] it was -0.0818; in assay [10], 1.02; in assay [11], 0.709; in [12], 1.24; in assay [13] it was 1.16. In addition, the composite z-score in assay [14] is 0.992; in assay [15] it was 0.825; in [16], -0.458; in assay [18] it was 0.264; in assay [19], 0.68. Besides, in assay [2], the composite Z-score is 0.312 (inactive). Further, the results for the z-score in assay [17] and in [20] were -0.52 and 1.89 (inactive), respectively.

With `COc1cc(OC)c(C(O)C2C=CC3C(=O)N(c4ccccc4)C(=O)C3N2Nc2ccc(C(C)C)cc2)cc1Br` (stereo not given), the composite z-score in assay [1] is 0.971; in [3], 0.274; in assay [4] it was 0.236; in [5], 0.426; in assay [6], 2.76; in [7], 0.231. For the same compound, the composite z-score in assay [8] was 1.28; in [9], 0.1; in assay [10], 1.07; in [11], -0.0881; in assay [12], 1.21; in assay [13], 0.441. Further, the composite z-score in [14] is 0.885; in assay [15] it was 0.806; in assay [16], 0.0421; in assay [18], -0.112; in assay [19] it was 1.2. In addition, the composite Z-score in assay [2] is -0.382 (inactive). Also, the z-score in assay [17] was 0.568; in [20], -1.71 (inactive).

For `CC=CC(O)C1C=CC2C(=O)NC(=O)C2N1Nc1ccc(Cl)cc1Cl` (stereo not given), the composite z-score in assay [1] is 0.7; in [3] it was 0.033; in assay [4], -0.0698; in assay [5] it was 0.59; in assay [6], 1.72; in assay [7], 0.465. In addition, the composite z-score in assay [8] was -0.227; in assay [9], 0.853; in [10], -0.953; in [11], 1.78; in assay [12], -0.352; in [13] it was -0.288. For the same compound, the composite z-score is -0.419 in assay [14]; 1.04 in assay [15]; -0.0658 in assay [16]; 0.15 in [18]; 0.898 in [19]. In addition, the composite Z-score in assay [2] is 1.23 (inactive). The z-score in assay [17] was 0.099; in assay [20], -0.158 (inactive).

Take `C=CCC(OC(C)=O)[C@@H]1[C@@H](N(Cc2cc3ccccc3o2)C(=O)c2cccc3ccccc23)c2cc(OCCCO)ccc2N1C(=O)c1ccc2ccccc2n1` (stereo not given in full): the composite z-score was 0.423 in assay [1]; 0.0155 in assay [3]; -0.147 in assay [4]; 0.112 in assay [5]; -0.197 in [6]; 0.637 in assay [7]. In addition, the composite z-score in assay [8] is 0.31; in [9] it was 0.0615; in assay [10], -0.495; in assay [11] it was -0.164; in [12], -0.332; in assay [13], 0.169. Moreover, the composite z-score is -0.137 in assay [14]; 0.403 in [15]; 0.285 in assay [16]; 0.496 in [18]; -0.0075 in assay [19]. The composite Z-score in assay [2] was -0.315 (inactive). The z-score in assay [17] is -0.0913; in [20], -0.305 (inactive).

Regarding `Cc1ccc(S[C@]2(C(=O)NCc3ccccc3)CC(=O)N(Cc3ccccc3C(F)(F)F)[C@@H]2c2ccc(CO)cc2)cc1`, the composite z-score in assay [1] is -0.17; in assay [3], -0.413; in assay [4], 0.0022; in [5], -0.333; in [6] it was 0.397; in assay [7] it was -0.618. Further, the composite z-score in [8] is 0.199; in assay [9] it was -1.77; in assay [10] it was -0.586; in assay [11] it was -0.645; in assay [12], -0.347; in assay [13], -0.496. Further, the composite z-score in assay [14] is 0.443; in assay [15] it was -1.4; in assay [16], -0.574; in assay [18], -1.51; in assay [19] it was -0.212. The composite Z-score in [2] is 0.131 (inactive). Moreover, the z-score in [17] is 0.802; in assay [20] it was -0.0819 (inactive).

With `O=C1N(CCS(=O)(=O)c2ccccc2)c2ccccc2C[C@]12N=C(c1ccc(OCCCO)cc1)O[C@@H]2c1ccccc1`, the composite z-score in assay [1] is 0.815; in [3] it was -0.221; in assay [4], -0.0694; in [5], 0.584; in [6], 3.22; in assay [7], 2.17. The composite z-score came out at 1.29 in assay [8]; 1.25 in assay [9]; 1.05 in assay [10]; 2.16 in assay [11]; 0.806 in [12]; 0.311 in assay [13]. Besides, the composite z-score in [14] amounted to 0.783; in assay [15], 1.41; in assay [16], 1.71; in assay [18], 0.393; in [19] it was 0.392. Moreover, the composite Z-score in assay [2] is 1.86 (inactive). For the same compound, the z-score in [17] is 0.972; in assay [20], -0.889 (inactive).
